Test results from PubChem BioAssay (NCI).
This is part of a sample that, as a whole, favours compounds with a hit. Of some 79,000 tested, about 15% had one in any assay. Cut-off read from the data, not from the text of the source: active = growth inhibition above about 70%; inactive = the rest.

What was measured:
[1] = NCI Yeast Anticancer Drug Screen. Data for the rad50 strain (AID 155);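 note: 0% = growth of vehicle-only cultures of the same strain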; conditions: S. cerevisiae rad50 strain growth inhibition; at 50.0 µM; active compounds read high
Procedure, shortened: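 Yeast carrying a defined DNA repair defect were exposed to test compounds, and growth was compared with vehicle-treated controls to give percent inhibition.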

[2] = NCI Yeast Anticancer Drug Screen. Data for the mec2-1 strain (AID 157); conditions: S. cerevisiae mec2-1 strain, at 50.0 µM, active compounds read high
Procedure, shortened: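 Each compound was tested on mec2-1 yeast, a strain altered in DNA damage repair or cell cycle control. Growth inhibition is reported relative to vehicle.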

[3] = NCI Yeast Anticancer Drug Screen. Data for the sgs1 mgt1 strain (AID 161);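 note: 0% = growth of cultures given vehicle only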; conditions: S. cerevisiae sgs1 mgt1 strain, at 50.0 µM, active compounds read high
Procedure, shortened: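 Read-out: growth inhibition vs vehicle controls. Cells: mutant yeast strain deficient in DNA damage repair.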

[4] = NCI Yeast Anticancer Drug Screen. Data for the cln2 rad14 strain (AID 165);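 note: 0% = growth equal to vehicle treated cultures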; conditions: S. cerevisiae cln2 rad14 strain, at 50.0 µM, active compounds read high
Procedure, shortened: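 Test compounds were added to cln2 rad14 yeast cultures; inhibition of growth was then determined by comparison with vehicle treatment.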

[5] = NCI Yeast Anticancer Drug Screen. Data for the bub3 strain (AID 167); conditions: S. cerevisiae bub3 mutant strain, at 50.0 µM, active compounds read high
Procedure, shortened: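 Compounds were applied to a genetically altered yeast strain carrying a cell-cycle control defect. Growth inhibition was scored against vehicle-treated controls.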

[6] = NCI Yeast Anticancer Drug Screen. Data for the mlh1 rad18 strain (AID 175); conditions: S. cerevisiae mlh1 rad18 strain growth inhibition; at 50.0 µM; active compounds read high
Procedure, shortened: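 Inhibition values reflect reduced growth of mutant yeast versus vehicle-treated controls following compound exposure; the mutations affect DNA damage repair.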

Measured: growth inhibition

O=C1CCCC2C1C1CCCC(=O)C21 (centres undefined)
inactive: [1] 6.95% | [2] -7.45% | [3] 3.1% | [4] 0.9% | [5] 3.15% | [6] 20.2%

N#CC(CN1CCOCC1)[N+](=O)[O-] (centres undefined)
inactive: [1] -2.2% | [2] -4.6% | [3] -14.2% | [4] -24.6% | [5] 16.6% | [6] -13.6%

COC(=O)Nc1nc2ccc(C3c4c(n[nH]c4C)CC(C)(O)C3C(C)=O)cc2[nH]1 (centres undefined)
inactive: [1] 20.4% | [2] 3.85% | [3] -7.3% | [4] -6.5% | [5] 0.45% | [6] 10.6%

c1ccc(B2Nc3ccccc3O2)cc1
inactive: [1] 18.1% | [2] 7.05% | [3] 5.3% | [4] 18.4% | [5] 43% | [6] 39.5%

CN1C(C)(C)NC(=S)C1(C)C
inactive: [1] 26.9% | [2] -18.1% | [3] -5.5% | [4] 11.7% | [5] 1.65% | [6] -9.65%

O=C1C2=Cc3ccccc3OC2(O)Oc2ccccc21 (centres undefined)
inactive: [1] 8.1% | [2] 6.4% | [3] -3.35% | [4] 3.35% | [5] 1.8% | [6] -73.2%

CCOC(=O)C(=CNC(=S)c1ccncc1)C(=O)OCC
inactive: [1] -41.6% | [2] -64.5% | [3] -25.8% | [4] 18.9% | [5] -6.6% | [6] -36%

COC(=O)C1=C(C(=O)OC)SC(=C2C3=C(SC(C(=O)OC)=C(C(=O)OC)S3)c3ccccc32)S1
inactive: [1] 31.1% | [2] -2.15% | [3] 21.9% | [4] 18.9% | [5] -4.6% | [6] 21.2%

O=C1c2ccccc2C(=O)c2c(O)c3c(c(O)c21)CCCC3
inactive: [1] -14.4% | [2] 7.55% | [3] -1.05% | [4] -9.65% | [5] 1.95% | [6] 5.7%

O=C(Oc1ccc([N+](=O)[O-])cc1)C(CSC(c1ccccc1)(c1ccccc1)c1ccccc1)NC(c1ccccc1)(c1ccccc1)c1ccccc1 (centres undefined)
inactive: [1] -3.05% | [2] 20.9% | [3] 6.5% | [4] -19.8% | [5] -3.6% | [6] 23.9%

CCOC(=O)c1[nH]c2ccc(O)c3c2c1CCC3=O
inactive: [1] 30.6% | [2] -4.15% | [3] -3.6% | [4] 13.1% | [5] 6.4% | [6] 16.5%

O=C1CC(C(=O)O)CC(=O)CC(C(=O)O)C1 (centres undefined)
inactive: [1] -0.7% | [2] -13.2% | [3] -10.6% | [4] -33.4% | [5] 14.9% | [6] 18.9%

CCCCCCC1CCC(OC(C)=O)CC1 (centres undefined)
inactive: [1] 5.65% | [2] -4% | [3] -1.1% | [4] -0.9% | [5] 1.7% | [6] 0.55%

NC(Cc1ccccc1CP(=O)(O)O)C(=O)O (centres undefined)
inactive: [1] -46.8% | [2] -41.1% | [3] -16.4% | [4] -4.9% | [5] -29.9% | [6] -44.2%

COc1ccc(C2=NOC(c3ccc(OC)cc3)C2)cc1 (centres undefined)
inactive: [1] -6.85% | [2] -18.3% | [3] -7.25% | [4] -13.8% | [5] 6.05% | [6] 9.55%

Fc1cccc(C(Nc2nncs2)Nc2nncs2)c1
inactive: [1] 14.1% | [2] -0.1% | [3] -1.7% | [4] -11.6% | [5] -3.8% | [6] -4.35%

C(#CC[P+](c1ccccc1)(c1ccccc1)c1ccccc1)C[P+](c1ccccc1)(c1ccccc1)c1ccccc1
inactive: [1] -24.1% | [2] -16.4% | [3] 0.2% | [4] 3.55% | [5] -5.4% | [6] -10.4%

CNC(=O)c1ccccc1C
inactive: [1] -1.15% | [2] -6% | [3] -6.9% | [4] -33.3% | [5] 6.55% | [6] 0.35%

C/C(N)=N/C(=O)OCCOC(=O)/N=C(\C)N
inactive: [1] -2.25% | [2] 8.3% | [3] -9.35% | [4] -5.3% | [5] 15% | [6] 1.9%

O=c1[nH]cnc2nn(C3OC(CO)C(O)C3O)nc12 (centres undefined)
inactive: [1] 10.7% | [2] 11.5% | [3] 1.5% | [4] 11.2% | [5] -7.2% | [6] 23.6%

CC(=O)SSC12CC3CC(CC(C3)C1)C2
inactive: [1] -24.6% | [2] -17.4% | [3] -4.75% | [4] -48.9% | [5] 0.55% | [6] -7.7%

COc1ccc(CCNC(=O)CC(C)=O)cc1
inactive: [1] -49.2% | [2] -40.5% | [3] -42.3% | [4] 11.4% | [5] -38% | [6] -41.8%

Cc1cccc(I)c1
inactive: [1] -21.4% | [2] -24.4% | [3] -4.95% | [4] -2.1% | [5] -2.55% | [6] 17.2%

FC(F)(F)c1cc(C2SCc3nc4ccccc4n32)cc(C(F)(F)F)c1 (centres undefined)
inactive: [1] -5.25% | [2] -23% | [3] -7.9% | [4] 6.95% | [5] -4.35% | [6] -17.4%

O=C1CC(c2ccccc2)C(c2ccccc2)C1 (centres undefined)
inactive: [1] 6% | [2] 0.45% | [3] 4.2% | [4] 4.2% | [5] -24.1% | [6] -0.25%

Cc1ccc([N+](=O)[O-])cc1NC(=O)C(=O)Cc1cc(=O)oc2cc(O)ccc12
inactive: [1] -4.85% | [2] -22.9% | [3] -28.3% | [4] 23.9% | [5] -16.1% | [6] -6.25%

CN(/C=C1\CCCCC1=O)c1ccccc1
inactive: [1] -4.35% | [2] -17.2% | [3] -35.4% | [4] -14.4% | [5] -22.2% | [6] -7%

Cc1cc(CC(O)(c2ccccc2)c2ccccc2)nc2[nH]c(=O)ccc12
inactive: [1] 0.7% | [2] -6.7% | [3] -1.05% | [4] 44.9% | [5] 6.95% | [6] -1.35%

CCOC(=O)/C(O)=C/c1nc2ccccc2nc1C
inactive: [1] 18.8% | [2] 5.65% | [3] 8.9% | [4] -6% | [5] -17.3% | [6] 14.7%

COC(=O)C(=[N+]=[N-])C(=O)c1ccccc1
inactive: [1] 10.1% | [2] 1.05% | [3] -1.3% | [4] 4.65% | [5] -3.6% | [6] 6.9%

CCCCNc1cccc2ccccc12
inactive: [1] 50.2% | [2] 23.1% | [3] -10.2% | [4] -43.5% | [5] 2.55% | [6] 27.6%

NNc1ccc([N+](=O)[O-])c2[nH][nH]c(=O)c12
inactive: [1] 8% | [2] 6.5% | [3] 27.1% | [4] 11.2% | [5] 31.9% | [6] 11.4%

C/C(=N\O)C(=O)c1cccc([N+](=O)[O-])c1
inactive: [1] 12% | [2] 8.3% | [3] 15.4% | [4] 2.75% | [5] -7.45% | [6] 27.1%

CCNC(=O)OCCN(CCOC(=O)NCC)CCc1cccc(OC)c1OC
inactive: [1] 6.1% | [2] 6.65% | [3] -7.3% | [4] 1.95% | [5] -3.5% | [6] 20.6%

CCNC(=O)C(C(=O)OCCN(CC)CC)c1ccccc1 (centres undefined)
inactive: [1] 2.05% | [2] 5.7% | [3] -3.3% | [4] -1.05% | [5] -14.7% | [6] 16.7%

Cc1cccc[n+]1CC(=O)c1ccccc1
inactive: [1] 17.2% | [2] 31.2% | [3] 34.5% | [4] -3.65% | [5] 18.6% | [6] 20.9%

C=C(C)C(=O)OC1C[C@H](COC(C)=O)C2CC=C(CO)C2C2OC(=O)C(=C)[C@H]12 (some centres undefined)
inactive: [1] 16.9% | [2] 15.1% | [3] 10.2% | [4] -1.25% | [5] -1.25% | [6] 25.1%

Cc1cc(Cl)cc(CN(C)Cc2c(C)[nH]c(=O)[nH]c2=O)c1O
inactive: [1] -31.4% | [2] -17.1% | [3] -17.2% | [4] 2.65% | [5] -0.5% | [6] -8.9%

CCO/C=C1/N=C(c2ccccc2Cl)OC1=O
inactive: [1] 10.2% | [2] 5.25% | [3] -1.05% | [4] -30.1% | [5] -17.1% | [6] 14.3%
